Experimental data reported in PubChem BioAssay (NCATS).
Records with an inconclusive call do not appear. Active and inactive are the calls of the source. The call rests on the fitted dose curve; in most records, active means well fitted curve in the direction sought with a large enough effect; inconclusive means small, poorly fitted or top-dose-only effect, or another doubt; inactive means no such curve, though single readings can be large; an effect the other way counts as inactive or inconclusive.

Target: Thioredoxin reductase 1, cytoplasmic (Rattus norvegicus) (UniProt O89049)
Assay: qHTS Assay for Substrates of Mammalian Selenoprotein Thioredoxin Reductase 1 (TrxR1) (AID 488772);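 further: NADPH fluorescence in the first read after selenite addition and not the 8 min delta; 0% is about no effect; a drop in NADPH fluorescence below the no-compound background marks a TrxR1 substrate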
Settings: purified TrxR1, NADPH consumption substrate assay; series mostly up to 57.1 µM; activity change, negative = NADPH consumption: at the top concentration
Outline: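 Quantitative HTS in Tris-HCl buffer at pH 7.5 with EDTA and Tween-20, using rat TrxR1, 400 uM NADPH and 400 uM selenite (final). A fall in initial NADPH fluorescence relative to background marked substrate behaviour.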

Sequence of Thioredoxin reductase 1, cytoplasmic (Rattus norvegicus) (O89049 whole entry, looked up): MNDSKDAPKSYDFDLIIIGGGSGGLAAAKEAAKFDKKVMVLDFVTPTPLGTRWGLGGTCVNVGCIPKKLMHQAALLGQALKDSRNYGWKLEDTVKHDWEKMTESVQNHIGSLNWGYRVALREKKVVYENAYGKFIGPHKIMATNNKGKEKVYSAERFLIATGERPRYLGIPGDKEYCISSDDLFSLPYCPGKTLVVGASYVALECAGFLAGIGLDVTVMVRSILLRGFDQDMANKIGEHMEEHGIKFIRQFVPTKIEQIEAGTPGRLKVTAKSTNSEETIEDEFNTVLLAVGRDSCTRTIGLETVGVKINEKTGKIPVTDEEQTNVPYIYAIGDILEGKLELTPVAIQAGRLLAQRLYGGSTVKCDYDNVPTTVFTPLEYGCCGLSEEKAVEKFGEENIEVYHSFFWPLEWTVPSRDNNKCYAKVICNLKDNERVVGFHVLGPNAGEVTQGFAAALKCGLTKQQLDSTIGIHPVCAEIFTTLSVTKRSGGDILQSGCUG

| Compound | activity change, negative = NADPH consumption | Potency |
| --- | --- | --- |
| CC(C)NC[C@@H](O)c1ccc(O)c(O)c1 | -5.78% (inactive) |  |
| Oc1ccccc1O | -2.47% (inactive) |  |
| C=C[C@H]1CN2CC[C@@H]1C[C@@H]2[C@@H](O)c1ccnc2ccc(OC)cc12 | -1.21% (inactive) |  |
| CN=c1nc(-c2ccccc2)n(-c2ccccc2)s1 | -9.06% (inactive) |  |
| C[N+]1(C)C2CC(OC(=O)[C@H](CO)c3ccccc3)CC1C1OC12 (stereo partly drawn) |  | inactive |
| N#C/C(=C\c1ccc(O)c(O)c1)C(=O)NCc1ccccc1 | -12.8% (inactive) |  |
| C[N+]1(C)CCC(OC(=O)C(c2ccccc2)c2ccccc2)CC1 | 9.89% (inactive) |  |
| O=C(/C=C/c1ccc(O)cc1)c1ccc(O)cc1O | -8% (inactive) |  |
| CC(C)CC(NP(=O)(O)O[C@@H]1O[C@@H](C)[C@H](O)[C@@H](O)[C@H]1O)C(=O)NC(Cc1c[nH]c2ccccc12)C(=O)O (stereo partly drawn) | -4.8% (inactive) |  |

Target: Thioredoxin reductase 1, cytoplasmic (Rattus norvegicus) (UniProt O89049)
Assay: qHTS Assay for Inhibitors of Mammalian Selenoprotein Thioredoxin Reductase 1 (TrxR1) (AID 488773);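 further: drop in NADPH fluorescence over an 8 min run after selenite addition; on the % scale 0 is the no-effect control and ±100 the full control effect; nearly all actives have a fitted effect of over 40% in size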
Settings: purified TrxR1 enzyme activity; Potency: inhibition; series mostly up to 57.1 µM; activity change, negative = inhibition: at the top concentration
Outline: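 Steps: enzyme (90 nM) plus NADPH (400 uM final), 5 min at ~22 deg C; compound added, 15 min; selenite (400 uM final) added; fluorescence followed for 8 min. Concentration-response curves derived from the normalized delta values.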

| Compound | activity change, negative = inhibition | Potency |
| --- | --- | --- |
| CN(C)CCCO[C@@H]1[C@H]2OC(C)(C)O[C@H]2O[C@@H]1[C@H](O)CO | -6.27% (inactive) |  |
| O=C(c1ccc(OCCCc2cnc[nH]2)cc1)C1CC1 | -6.97% (inactive) |  |
| OC[C@H]1O[C@@H](n2cnc3c(Nc4ccccc4)ncnc32)[C@H](O)[C@@H]1O | -2.24% (inactive) |  |
| CC[C@@H](C)[C@H]1O[C@]2(CC[C@H]1C)C[C@@H]1C[C@@H](CC=C(C)[C@@H](O[C@H]3C[C@H](OC)[C@@H](O[C@H]4C[C@H](OC)[C@@H](O)[C@H](C)O4)[C@H](C)O3)[C@@H](C)C=CC=C3CO[C@@H]4[C@H](O)C(C)=C[C@@H](C(=O)O1)[C@]34O)O2 | -12.7% (inactive) |  |
| Nc1nc(SCc2ccc([N+](=O)[O-])cc2)c2ncn([C@@H]3O[C@H](CO)[C@@H](O)[C@H]3O)c2n1 | 2.46% (inactive) |  |
| COc1cccc(C(=O)NCCN2CCN(c3ccc(Cl)cc3)CC2)c1 | -6.57% (inactive) |  |
| O=c1[nH]c2cc(C(F)(F)F)ccc2n1-c1cc(C(F)(F)F)ccc1O | -10.9% (inactive) |  |
| NC(=S)c1ccc[n+]([C@@H]2O[C@@H](COP(=O)([O-])OP(=O)(O)OC[C@H]3O[C@@H](n4cnc5c(N)ncnc54)[C@H](OP(=O)(O)O)[C@@H]3O)C(O)C2O)c1 (stereo partly drawn) | 2.15% (inactive) |  |
| NC(N)=NC(=O)c1nc(Cl)c(N2CCCCCC2)nc1N | -17.3% (inactive) |  |
| CCCn1c(=O)c2[nH]c(-c3ccc(OCC(=O)NCCN)cc3)nc2n(CCC)c1=O | 2.85% (inactive) |  |
| C[N+]1(C)C2CC(OC(=O)[C@H](CO)c3ccccc3)CC1C1OC12 (stereo partly drawn) |  | inactive |
| O=C(O)c1cc(=O)c2ccccc2[nH]1 | 10.2% (inactive) |  |
| CC(C)ON([C@@H](C(=O)NO)C(C)C)S(=O)(=O)c1ccc(-c2ccccc2)cc1 | -0.298% (inactive) |  |
| NC(=O)C1=CN(C2OC(COP(=O)(O)OP(=O)(O)OC[C@H]3O[C@@H](n4cnc5c(N)ncnc54)[C@H](OP(=O)(O)O)[C@@H]3O)C(O)C2O)C=CC1 (stereo partly drawn) | -0.107% (inactive) |  |
| COc1ccc2c(c1)CCC1C2CC[C@@]2(C)C1CC[C@@H]2NCCCCCCN1C(=O)CCC1=O (stereo partly drawn) | -13.1% (inactive) |  |
| C[C@@H](NC(=O)/C(C#N)=C/c1ccc(O)c(O)c1)c1ccccc1 | -11.2% (inactive) |  |
| CCc1c(C(=O)NCCc2ccc(N3CCCCC3)cc2)[nH]c2ccc(Cl)cc12 | -7.41% (inactive) |  |
| CC(N)C(=O)OC(C)(C)Cc1ccc(Cl)cc1 (stereo not drawn) | 3.96% (inactive) |  |
| C[N+]1(C)CCC(OC(=O)C(c2ccccc2)c2ccccc2)CC1 | 12% (inactive) |  |
| O=c1[nH]c2cc([N+](=O)[O-])c([N+](=O)[O-])cc2[nH]c1=O | -11.9% (inactive) |  |
| NC(=S)NCCC[C@H](N)C(=O)O | -6.69% (inactive) |  |
| CN1C2CC(OC(=O)[C@H](CO)c3ccccc3)CC1C1OC12 (stereo partly drawn) | 5.65% (inactive) |  |
| CC(C)CC(NP(=O)(O)O[C@@H]1O[C@@H](C)[C@H](O)[C@@H](O)[C@H]1O)C(=O)NC(Cc1c[nH]c2ccccc12)C(=O)O (stereo partly drawn) | 0.116% (inactive) |  |

Target: Flap endonuclease 1 (Homo sapiens) (UniProt P39748)
Assay: qHTS Validation Assay for the Inhibitors of Human Flap endonuclease 1 (FEN1) (AID 488816); further: potency means the concentration at half of the fitted maximal effect; on activity, negative = inhibition: on the % scale 0 is the no-effect control and ±100 the full control effect
Settings: FEN1 nuclease activity, fluorogenic DNA substrate; series mostly up to 57.1 µM; activity, negative = inhibition: at the top concentration
Outline: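 FEN1, dispensed as a 10 nM reagent, was preincubated with pin-transferred compounds for 15 min at room temperature before substrate was added (50 nM final). Plates were read at 0 and 15 min, and a four-parameter Hill equation was fitted to the concentration-response data.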

Sequence of Flap endonuclease 1 (Homo sapiens) (P39748 whole entry, looked up): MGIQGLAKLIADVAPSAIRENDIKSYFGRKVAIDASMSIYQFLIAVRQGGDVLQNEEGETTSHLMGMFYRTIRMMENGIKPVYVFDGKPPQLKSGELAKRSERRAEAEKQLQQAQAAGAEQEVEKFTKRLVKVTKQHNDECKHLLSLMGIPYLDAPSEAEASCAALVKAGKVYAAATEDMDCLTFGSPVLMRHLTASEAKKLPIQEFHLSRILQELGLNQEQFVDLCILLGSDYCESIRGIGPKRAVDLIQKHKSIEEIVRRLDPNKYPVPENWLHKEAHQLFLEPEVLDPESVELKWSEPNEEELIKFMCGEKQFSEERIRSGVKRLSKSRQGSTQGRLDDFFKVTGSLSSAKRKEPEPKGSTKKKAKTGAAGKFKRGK

| Compound | activity, negative = inhibition | Potency |
| --- | --- | --- |
| CN(C)CCCO[C@@H]1[C@H]2OC(C)(C)O[C@H]2O[C@@H]1[C@H](O)CO | -7.59% (inactive) |  |
| CC(C)NC[C@@H](O)c1ccc(O)c(O)c1 | -19.2% (inactive) |  |
| CN1CCc2ccccc2Cc2[nH]c3ccccc3c2CC1 | -12.4% (inactive) |  |
| O=C(c1ccc(OCCCc2cnc[nH]2)cc1)C1CC1 | -4.39% (inactive) |  |
| OC[C@H]1O[C@@H](n2cnc3c(Nc4ccccc4)ncnc32)[C@H](O)[C@@H]1O | -1.11% (inactive) |  |
| CC[C@@H](C)[C@H]1O[C@]2(CC[C@H]1C)C[C@@H]1C[C@@H](CC=C(C)[C@@H](O[C@H]3C[C@H](OC)[C@@H](O[C@H]4C[C@H](OC)[C@@H](O)[C@H](C)O4)[C@H](C)O3)[C@@H](C)C=CC=C3CO[C@@H]4[C@H](O)C(C)=C[C@@H](C(=O)O1)[C@]34O)O2 | -17.1% (inactive) |  |
| Nc1nc(SCc2ccc([N+](=O)[O-])cc2)c2ncn([C@@H]3O[C@H](CO)[C@@H](O)[C@H]3O)c2n1 | -1.81% (inactive) |  |
| CN=c1nc(-c2ccccc2)n(-c2ccccc2)s1 | -8.46% (inactive) |  |
| COc1cccc(C(=O)NCCN2CCN(c3ccc(Cl)cc3)CC2)c1 | -6.19% (inactive) |  |
| CO/N=C(\C(=O)N[C@@H]1C(=O)N2C(C(=O)O)=C(COC(C)=O)CS[C@H]12)c1csc(N)n1 | -22.6% (inactive) |  |
| O=c1[nH]c2cc(C(F)(F)F)ccc2n1-c1cc(C(F)(F)F)ccc1O | -7.35% (inactive) |  |
| NC(N)=NC(=O)c1nc(Cl)c(N2CCCCCC2)nc1N | -12.4% (inactive) |  |
| CCCn1c(=O)c2[nH]c(-c3ccc(OCC(=O)NCCN)cc3)nc2n(CCC)c1=O | -8.29% (inactive) |  |
| Oc1cc2c(cc1O)CN(C(=S)NCCc1ccc(Cl)cc1)CCC2 | -11.6% (inactive) |  |
| O=C(O)c1cc(=O)c2ccccc2[nH]1 | -6.13% (inactive) |  |
| N#C/C(=C\c1ccc(O)c(O)c1)C(=O)NCc1ccccc1 | -21% (inactive) |  |
| COc1ccc2c(c1)CCC1C2CC[C@@]2(C)C1CC[C@@H]2NCCCCCCN1C(=O)CCC1=O (stereo partly drawn) | -14.9% (inactive) |  |
| CCc1c(C(=O)NCCc2ccc(N3CCCCC3)cc2)[nH]c2ccc(Cl)cc12 | -5.58% (inactive) |  |
| Oc1cc(O)cc(/C=C/c2ccc(O)c(O)c2)c1 |  | 0.844 µM (active) |
| O=C(/C=C/c1ccc(O)cc1)c1ccc(O)cc1O | -9.92% (inactive) |  |
| N#C/C(=C\c1ccc(-c2cc(Cl)ccc2Cl)o1)C(=O)Nc1cccc2ncccc12 | -7.26% (inactive) |  |
